Tau FP inhib: inhibitors of human tau fibril formation; P10636; K18 P301L tau heparin fibrillization, Alexa594 FP, 6 h; Potency, µM (series often up to 57.7 µM), for the others: at the highest dose activity, negative = inhibition, actives largely listed as inhibitors; 0.39% of 280,000 active; AID 1468; further: nearly all actives have a fitted effect of over 55% in size
Target sequence (P10636 561-689 P618L limits assumed): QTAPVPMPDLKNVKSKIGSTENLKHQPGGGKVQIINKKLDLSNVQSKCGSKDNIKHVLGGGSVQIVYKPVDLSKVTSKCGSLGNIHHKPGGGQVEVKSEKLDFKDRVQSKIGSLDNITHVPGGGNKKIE
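Recombinant K18 P301L […], labeled with Alexa 594 at 0.24 uM over 15 uM unlabeled; heparin inducer 20 uM final; 37 C, 6 hr; FP endpoint.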
Tau ThT inhib: inhibitors of human tau fibril formation, thioflavin T binding. 2.1% of 270,000 active. Potency, µM (titrated, usually from 57.4 µM), for inactives: at the highest dose activity, negative = inhibition, most hits filed as inhibitors. recombinant tau K18 P301L, heparin-induced fibrillization, ThT fluorescence. P10636; further: nearly all actives have a fitted effect of over 55% in size
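Tau K18 P301L fragment (15 uM unlabeled plus 0.24 uM Alexa 594-labeled) in 100 mM sodium acetate pH 7 with compound, fibrillization induced by 20 uM heparin for 6 hr at 37 C. Thioflavin T (30 uM) added, fluorescence read after 1 hr (ex 450, em 510 nm).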
Tau fluor cs: counter-screen for tau fibril formation inhibitors | Potency, µM (titrated, usually from 57.7 µM), for the others: top-dose activity change, negative = decrease | tau K18 P301L (four-repeat tau fragment) Alexa594 fluorescence, heparin fibrillization | 0.93% of 280,000 active | AID 1463; further: nearly all actives have a fitted effect of over 55% in size
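Human K18 P301L tau (15 uM unlabeled plus 0.24 uM Alexa 594-labeled, final) in 100 mM sodium acetate pH 7 was mixed with compound and 20 uM heparin and incubated 6 hr at 37 C.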
TR SRC2 fluor cs: alters Texas Red total fluorescence, flagging assay interference | Potency, µM (highest dose often 106 µM), without a hit: at the highest dose fluorescence change, negative = quenching | TRb/SRC2 Texas Red total fluorescence interference | AID 1479 | 0.29% of 280,000 active; active means well fitted curve in either direction with a large enough effect; inconclusive means small, poorly fitted or top-dose-only effect
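Human TRβ ligand-binding domain (0.6 uM) and Texas Red SRC2 peptide (20 nM) in Tris buffer with 1 uM T3 and 5% DMSO were incubated with pinned compound for 5 hr at ambient temperature. Total fluorescence was computed as S + 2P (555/632 nm).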
KDM4E inh: blocks human JMJD2E demethylase activity; 1.6% of 230,000 active; Potency, µM (highest dose often 57.1 µM), for inactives: top-dose activity change, negative = inhibition, hits mostly inhibitors; B2RXH2; JMJD2E catalytic domain, FDH-coupled NADH fluorescence (FDH is formaldehyde dehydrogenase);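 further: 0% = wells with enzyme and -100% = buffer wells without enzyme; nearly all actives have a fitted effect of over 50% in size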
TRb-SRC2 inh: inhibitors of human thyroid hormone receptor beta-SRC2 interaction | TRbeta-SRC2 peptide binding, fluorescence polarization; receptor liganded with 1 µM T3 | Potency, µM (titrated, usually from 106 µM), for the others: at the top dose activity change, negative = inhibition, hits mostly inhibitors | 0.065% of 280,000 active | AID 1469;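 further: plate controls were bound peptide for no effect and peptide without receptor for full effect; nearly all actives have a fitted effect of over 50% in size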
Target sequence (P10828 whole entry, looked up): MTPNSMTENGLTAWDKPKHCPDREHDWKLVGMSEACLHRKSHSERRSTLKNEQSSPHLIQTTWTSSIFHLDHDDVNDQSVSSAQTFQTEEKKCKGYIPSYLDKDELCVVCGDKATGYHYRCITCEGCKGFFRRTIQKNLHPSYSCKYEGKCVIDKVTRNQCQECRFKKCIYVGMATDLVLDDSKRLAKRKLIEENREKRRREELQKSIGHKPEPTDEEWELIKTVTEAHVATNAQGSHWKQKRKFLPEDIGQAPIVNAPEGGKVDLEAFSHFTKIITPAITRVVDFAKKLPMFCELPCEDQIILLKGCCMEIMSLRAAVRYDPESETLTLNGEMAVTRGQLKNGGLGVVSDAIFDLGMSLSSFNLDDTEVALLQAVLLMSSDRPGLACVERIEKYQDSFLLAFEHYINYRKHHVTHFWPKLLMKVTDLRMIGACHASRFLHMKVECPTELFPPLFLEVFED
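A fluorescence polarization screen tested compounds at multiple concentrations against complex formation between 0.6 uM TRb ligand-binding domain and 20 nM Texas Red SRC2 peptide, with 1 uM T3 present; readout after 5 hr.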
Numbers without * were called inactive; [ ] = dose if it differs, or a comment. Only some compounds are listed: those with a hit (about 3.5% of all), similar ones and a draw of the others. Unless noted, the call rests on the fitted dose curve; in most records, active means well fitted curve in the direction sought with a large enough effect; inconclusive means small, poorly fitted or top-dose-only effect, or another doubt; inactive means no such curve, though single readings can be large; an effect the other way counts as inactive or inconclusive. Unless noted, on the % scale 0 is the no-effect control and ±100 the full control effect; potency means the concentration at half of the fitted maximal effect.

What do the screens show for `Cn1nc(C(=O)N2CCN(c3ccc(F)cc3)CC2)c2c1-c1ccccc1SC2`?
Tau FP inhib: -6%; Tau ThT inhib: -11%; Tau fluor cs: 7.1µM*[quencher]; TR SRC2 fluor cs: -3%; TRb-SRC2 inh: -1%

What do the screens show for `Cc1ccc(N/N=C(\C#N)C(=O)c2ccsc2)cc1`?
Tau FP inhib: 10%; Tau ThT inhib: 14µM*; Tau fluor cs: inconclusive; TR SRC2 fluor cs: -3%; KDM4E inh: 2%; TRb-SRC2 inh: -8%

Results for Cc1ccc(N2C(=O)C3C(C2=O)C(C(=O)c2ccc(Cl)cc2)N2CCCC32)cc1 (stereo unspecified) ?
Tau FP inhib: 0%; Tau ThT inhib: inconclusive; Tau fluor cs: -12%; TR SRC2 fluor cs: 5%; KDM4E inh: inconclusive; TRb-SRC2 inh: -2%

How did O=C1S/C(=C\c2ccc(O)c([N+](=O)[O-])c2)C(=O)N1c1ccccc1Cl do in these assays?
Tau FP inhib: -5%; Tau ThT inhib: 6.3µM*; Tau fluor cs: inconclusive; TR SRC2 fluor cs: -2%; KDM4E inh: -6%; TRb-SRC2 inh: -10%

How did COc1cc(C=Nc2cccc(C)c2)c(O)c([N+](=O)[O-])c1 do in these assays?
Tau FP inhib: -4%; Tau ThT inhib: 7.9µM*; Tau fluor cs: -6%; TR SRC2 fluor cs: -3%; KDM4E inh: -5%; TRb-SRC2 inh: -4%

Results for Cc1ccc(C)c(C2NC(=O)c3ccccc3N2)c1 (stereo unspecified) ?
Tau FP inhib: -2%; Tau ThT inhib: -5%; Tau fluor cs: -2%; TR SRC2 fluor cs: -2%; KDM4E inh: inconclusive; TRb-SRC2 inh: 1%

How did Cc1ccc2nc(/C(C#N)=C/c3cn[nH]c3-c3ccc(F)cc3)[nH]c2c1 do in these assays?
Tau FP inhib: 2%; Tau ThT inhib: inconclusive; Tau fluor cs: inconclusive; TR SRC2 fluor cs: -2%; KDM4E inh: -15%; TRb-SRC2 inh: -5%

Results for COc1ccccc1NS(=O)(=O)c1cc(NC(C)=O)ccc1N1CCCCC1 ?
Tau FP inhib: -12%; Tau ThT inhib: -2%; Tau fluor cs: inconclusive; TR SRC2 fluor cs: -3%; KDM4E inh: -6%; TRb-SRC2 inh: 4%

How did COc1ccc(NC(=S)Nc2nc(CC(=O)Nc3ccccc3OC)cs2)cc1 do in these assays?
Tau FP inhib: -8%; Tau ThT inhib: -17%; Tau fluor cs: 13µM*[quencher]; TR SRC2 fluor cs: -4%; KDM4E inh: -4%; TRb-SRC2 inh: 5%

How did C/C(=C/c1oc2ccc(O)cc2c1[N+](=O)[O-])N(C)C do in these assays?
Tau FP inhib: -12%; Tau ThT inhib: 4µM*; Tau fluor cs: inconclusive; TR SRC2 fluor cs: -7%; KDM4E inh: inconclusive; TRb-SRC2 inh: 6%

What do the screens show for `CCNC(=S)N1CC(C)OC(C)C1` (stereo unspecified)?
Tau FP inhib: -6%; Tau ThT inhib: 3%; Tau fluor cs: 0%; TR SRC2 fluor cs: 1%; KDM4E inh: 5%; TRb-SRC2 inh: -13%

Results for CCCCn1c(O)c(N=Nc2ccccn2)c2ccccc21 ?
Tau FP inhib: -8%; Tau ThT inhib: inconclusive; Tau fluor cs: -19%; TR SRC2 fluor cs: -3%; KDM4E inh: 4%; TRb-SRC2 inh: 8%

How did O=C(OCC1CO1)C1CCCCC1C(=O)OCC1CO1 (stereo unspecified) do in these assays?
TR SRC2 fluor cs: 0%; TRb-SRC2 inh: 2%

What do the screens show for `CCOC(=O)N/N=C/c1ccc(N(CC)CC)cc1O`?
Tau FP inhib: 7%; Tau ThT inhib: inconclusive; Tau fluor cs: inconclusive; TR SRC2 fluor cs: -3%; KDM4E inh: 28µM*; TRb-SRC2 inh: -2%

What do the screens show for `COc1cc(C2CC(=O)N3CN(Cc4ccco4)CSC3=C2C#N)ccc1OCc1ccccc1` (stereo unspecified)?
Tau FP inhib: inconclusive; Tau ThT inhib: 20µM*; Tau fluor cs: inconclusive; TR SRC2 fluor cs: -5%; KDM4E inh: inconclusive; TRb-SRC2 inh: 9%

Results for CSc1nc(Cl)cc(N2CCOCC2)n1 ?
Tau FP inhib: 2%; Tau ThT inhib: 3%; Tau fluor cs: 1%; TR SRC2 fluor cs: -4%; KDM4E inh: -4%; TRb-SRC2 inh: -7%

What do the screens show for `O=C1Cc2cc(S(=O)(=O)Nc3cccc(C(F)(F)F)c3)cc3c2N1CCC3`?
Tau FP inhib: -13%; Tau ThT inhib: -2%; Tau fluor cs: -18%; TR SRC2 fluor cs: -1%; TRb-SRC2 inh: -8%

Results for O=C(Oc1csc(=S)n1C(=O)c1ccccc1)c1ccccc1 ?
Tau FP inhib: -16%; Tau ThT inhib: 11µM*; Tau fluor cs: -25%; TR SRC2 fluor cs: -5%; KDM4E inh: -34%; TRb-SRC2 inh: -4%

Results for CC(C)c1ccc2nc3sc(C(=O)N4CCc5ccccc5C4)c(N)c3cc2c1 ?
Tau FP inhib: 8%; Tau ThT inhib: 13µM*; Tau fluor cs: inconclusive; TR SRC2 fluor cs: -2%; KDM4E inh: -9%; TRb-SRC2 inh: -11%

Results for C=CCc1cccc(/C=N/NC(=O)CNc2ccccc2)c1O ?
Tau FP inhib: inconclusive; Tau ThT inhib: 4%; Tau fluor cs: inconclusive; TR SRC2 fluor cs: 0%; KDM4E inh: inconclusive; TRb-SRC2 inh: -9%

Results for COc1ccccc1NC(=O)Cn1c(=O)n(CC2CCC(C(=O)NCCc3ccccc3)CC2)c(=O)c2ccccc21 (stereo unspecified) ?
Tau FP inhib: 10%; Tau ThT inhib: 7%; Tau fluor cs: -5%; TR SRC2 fluor cs: -2%; TRb-SRC2 inh: -6%

How did CN(C)/C=C1\SC(=S)N(c2ccc(Br)cc2)C1=O do in these assays?
Tau FP inhib: -1%; Tau fluor cs: inconclusive; TR SRC2 fluor cs: 32µM*[fluorescent]; KDM4E inh: 3%; TRb-SRC2 inh: inconclusive

What do the screens show for `COc1ccc(NS(=O)(=O)c2ccc(N3CCCC3)c(NC(=S)Nc3cccc(S(=O)(=O)N(C)C)c3)c2)cc1`?
Tau FP inhib: inconclusive; Tau ThT inhib: 25µM*; Tau fluor cs: inconclusive; TR SRC2 fluor cs: 3%; KDM4E inh: -4%; TRb-SRC2 inh: 5%

How did Nc1nnc(N)c2ccccc12 do in these assays?
Tau FP inhib: -5%; Tau ThT inhib: -7%; Tau fluor cs: -5%; TR SRC2 fluor cs: -1%; KDM4E inh: inconclusive; TRb-SRC2 inh: -7%

What do the screens show for `Clc1ccc(OCc2nc3ccccc3n2Cc2ccccc2)c(Cl)c1`?
Tau FP inhib: -1%; Tau ThT inhib: -1%; Tau fluor cs: -1%; TR SRC2 fluor cs: -9%; TRb-SRC2 inh: 8%

High-throughput results from PubChem BioAssay.
